Results filed as inconclusive are left out. Active and inactive are the calls of the source. Calls follow the shape of the dose curve; as a rule, active = well fitted inhibition curve with a large enough effect; inconclusive = small, poorly fitted or top-dose-only effect; inactive = flat fitted curve, though single readings scatter.
% is scaled to controls: 0 for no effect and ±100 for the full control effect; potency is read from the fitted curve at half-maximal effect.

For this assay, the system named is NIH3T3. In words: Cytotoxic Profiling of Annotated Libraries Using Quantitative High-Throughput Screening (AID 1296008). Also: nearly all actives have a fitted effect of over 60% in size. As to conditions: Five cell lines viability, CellTiter-Glo ATP luminescence, 48-72 h; max response: stronger effect = lower value. The procedure, abridged: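 Compounds were pin-transferred onto cells and incubated 48 or 72 hr at 37 degree Celsius, 95% humidity. CellTiter-Glo was added, plates sat 10 min at room temperature, then ATP-coupled luminescence was imaged as the viability read-out.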
In general terms: ATP-based viability assays read luminescence as a measure of living cells.
In the case of `O=C(C(c1ccccc1)c1ccccc1)N1CCN(CC(O)COc2cccc3ncccc23)CC1` (centres undefined), the max response was -26.9% (inactive).
Still for that read-out and setting: for `C[C@@H]1O[C@@H](O[C@H]2[C@H](O)[C@@H](O[C@@H]3O[C@H](CO)[C@@H](O)[C@H](O[C@@H]4O[C@H](CO)[C@@H](O)[C@H](O)[C@H]4O)[C@H]3O)[C@H](O[C@H]3CC[C@@]4(C)C(=CC[C@@H]5C4CC[C@@]4(C)C5C[C@@H]5OC6(CC[C@@](C)(CO[C@@H]7O[C@H](CO)[C@@H](O)[C@H](O)[C@H]7O)O6)[C@@H](C)[C@@H]54)C3)O[C@@H]2CO)[C@H](O)[C@H](O)[C@H]1O` (some centres undefined) the value was 3.35% (inactive); for `COc1ccc(/C=C/C(=O)O[C@@H]2[C@@H](O)[C@@H](O)[C@H](O[C@@H]3C=C(CO)[C@H]4[C@H](O[C@@H]5O[C@H](CO)[C@@H](O)[C@H](O)[C@H]5O)OC=C[C@H]43)O[C@H]2C)cc1O`, -43% (inactive).
Same read-out and setting: then `CC1CC[C@]2(C(=O)O)CC[C@]3(C(=O)O)C(=CCC4[C@@]5(C)CC[C@H](OC6OC(C)C(O)C(OC7OC(CO)C(O)C(O)C7O)C6O)C(C)(C)C5CC[C@]43C)C2C1C` (some centres undefined), with 2.41% (inactive); and `C/C(=C/CO)CC[C@@H]1[C@@](C)(O)CCC2C(C)(C)CCC[C@]21C` (some centres undefined), with -10.9% (inactive).
With `O=C(NCC(O)CO)c1ccncc1Nc1ccc(I)cc1F` (centres undefined), the Potency was 7.31 µM (active).
Turning to `CC(=O)O[C@@H](CO[C@@H]1O[C@H](CO)[C@H](O)[C@H](O)[C@H]1O)[C@]1(C)C=C2CC[C@@H]3C(C)(C)[C@@H](O)CC[C@@]3(C)[C@@H]2CC1`, the max response is 4.41% (inactive).
Take `C[C@@H]1CC[C@]2(C(=O)O)CC[C@]3(C)C(=CCC4[C@@]5(C)C[C@@H](O)[C@H](O)[C@@](C)(CO)C5CC[C@]43C)C2[C@]1(C)O` (some centres undefined): the max response was -6.81% (inactive).
Same read-out and setting: for `CC(C)=CCC[C@](C)(O)[C@H]1CC[C@]2(C)[C@@H]1[C@H](O)CC1[C@@]3(C)CC[C@H](O)C(C)(C)C3[C@@H](O[C@@H]3O[C@H](CO)[C@@H](O)[C@H](O)[C@H]3O[C@@H]3OC[C@@H](O)[C@H](O)[C@H]3O)C[C@]12C` (some centres undefined) the value was 1.41% (inactive).
